The results in this text go back to ChEMBL document CHEMBL4808148, “HDAC6 screening dataset using tau-based substrate in an enzymatic assay yields selective inhibitors and activators” (2021).

The inhibition is the change of the read-out against control, counted positive when it falls.

The target in test [1] is T1, Protein deacetylase HDAC6 (Homo sapiens) (UniProt Q9UBN7).
T1 sequence (whole entry): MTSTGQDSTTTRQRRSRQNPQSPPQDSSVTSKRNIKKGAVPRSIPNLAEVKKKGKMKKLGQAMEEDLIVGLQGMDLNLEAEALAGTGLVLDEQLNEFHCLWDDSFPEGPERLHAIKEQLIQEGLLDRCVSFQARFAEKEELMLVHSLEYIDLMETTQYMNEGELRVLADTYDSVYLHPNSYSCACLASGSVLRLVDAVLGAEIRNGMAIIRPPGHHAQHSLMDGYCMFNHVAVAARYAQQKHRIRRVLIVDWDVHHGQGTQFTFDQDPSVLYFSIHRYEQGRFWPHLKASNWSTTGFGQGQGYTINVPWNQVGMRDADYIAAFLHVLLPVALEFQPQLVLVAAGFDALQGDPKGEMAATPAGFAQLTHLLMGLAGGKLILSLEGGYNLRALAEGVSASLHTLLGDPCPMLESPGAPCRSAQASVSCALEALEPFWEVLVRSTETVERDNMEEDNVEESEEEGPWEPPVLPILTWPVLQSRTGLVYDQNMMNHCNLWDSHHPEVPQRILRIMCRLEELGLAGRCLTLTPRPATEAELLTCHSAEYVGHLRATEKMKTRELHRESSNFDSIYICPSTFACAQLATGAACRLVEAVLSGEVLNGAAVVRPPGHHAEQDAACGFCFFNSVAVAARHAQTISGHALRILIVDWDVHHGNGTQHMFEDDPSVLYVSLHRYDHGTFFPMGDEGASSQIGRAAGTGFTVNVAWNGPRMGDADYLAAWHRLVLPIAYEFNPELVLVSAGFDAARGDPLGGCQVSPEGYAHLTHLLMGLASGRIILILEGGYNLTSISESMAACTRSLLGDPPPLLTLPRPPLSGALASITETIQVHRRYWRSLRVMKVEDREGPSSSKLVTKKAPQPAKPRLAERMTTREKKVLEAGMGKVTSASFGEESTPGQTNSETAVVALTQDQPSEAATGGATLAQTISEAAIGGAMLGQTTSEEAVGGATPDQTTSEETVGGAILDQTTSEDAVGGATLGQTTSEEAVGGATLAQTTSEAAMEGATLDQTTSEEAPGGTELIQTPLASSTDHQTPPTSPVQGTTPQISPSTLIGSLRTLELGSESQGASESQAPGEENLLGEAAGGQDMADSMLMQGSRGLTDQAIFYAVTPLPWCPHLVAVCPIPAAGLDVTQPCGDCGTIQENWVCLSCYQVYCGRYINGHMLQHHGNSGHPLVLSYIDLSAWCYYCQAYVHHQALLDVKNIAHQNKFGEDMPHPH
Conditions: at 10 µM.

Test [2] addresses Protein deacetylase HDAC6 (Homo sapiens) (UniProt Q9UBN7). To be noted: at 10 µM. This is another data set of the same source.

Among all 5,600 compounds or so, about 150 (2.7%) showed an effect of 50% or more. Many of the other results were omitted from the sample, so strong results are more common in it than they were.

For the molecule `NCc1ccc(S(N)(=O)=O)cc1`, the inhibition in test [1] was 0.53%.
With `COc1cc2c(c(OC)c1OC)-c1c(cc3c(c1OC)OCO3)C[C@@H](C)[C@@H](C)C2`, the inhibition in test [1] is -5.94%.
For `N#Cc1cccc(-c2c[nH]c3ncnc(N4CCOCC4)c23)c1`, the inhibition in test [1] was -3.83%.
Still for that read-out and setting: the value for `CC(C)[C@@H](CS(=O)(=O)C(C)C)N1C(=O)[C@@](C)(CC(=O)O)C[C@H](c2cccc(Cl)c2)[C@H]1c1ccc(Cl)cc1` was -1.54%.
As to `O=C(NC1CCC1)c1ccc(C#Cc2cccc(F)c2)nc1`, in test [1], the inhibition was determined as 24.9%.
For the molecule `NC(Cn1ccc(=O)n(Cc2ccccc2C(=O)O)c1=O)C(=O)O` (stereo not drawn), the inhibition in test [1] was determined as -9.78%.
In the case of `Cc1ncc(CO)c(/C=N/NC(=O)c2ccncc2)c1O`, in test [1], the inhibition was -0.7%.
For the molecule “BIS(MALTOLATO)OXOVANADIUM(IV), CHEMBL286447”, in test [2], the inhibition turned out to be 1.5%.
For `c1ccc(NCc2ccc(CNc3ccccn3)cc2)nc1`, the inhibition in test [1] stood at 91.6%.
As to `O=C(O)c1ccccc1Nc1ccc(CCc2ccc(Cl)c(Cl)c2)cc1`, the inhibition in test [1] was -6.85%.
Take `COC(=O)[C@H](Cc1cccc(C(=N)N)c1)[C@@H](C)NC(=O)c1ccc(-c2cc[n+]([O-])cc2)cc1`: in test [1], the inhibition was -6.46%.
Regarding `NCC(=O)N1C[C@H](NC(=O)c2ccccc2)C[C@H]1C(=O)O`, in test [1], the inhibition stood at -0.8%.
On the same count and under the same terms, for `C=C1C(=O)[C@@]23C(CC[C@@H]1[C@H]2O)[C@@]12CO[C@]3(O)[C@@H](O)[C@@H]1C(C)(C)CC[C@@H]2O` (stereo partly drawn) the value was -6.66%; for `O=C1c2ccccc2-n2c1nc1ccccc1c2=O`, 68.6%; for `c1ccc(N2CCN(Cc3nc4ccccc4[nH]3)CC2)nc1`, 1.74%.
Still for that read-out and setting: the value for `Cc1cc(CCCOc2c(C)cc(-c3noc(C(F)(F)F)n3)cc2C)on1` was -3.38%.
Same read-out and setting: for `Fc1ccc(-c2cncc(CN3CCN(c4cccc5c4OCCO5)CC3)c2)cc1` the value was 2%; for `COc1ccc(C[C@@H](C)[C@@H](C)Cc2ccc(OC)c(OC)c2)cc1OC`, -2.57%; for `CCOc1ccc(NC(=S)N2CCC(C(O)(c3ccccc3)c3ccccc3)CC2)cc1`, -1.16%.
Consider `CN(C)c1ccc2c(c1)Sc1cc(N(C)C)ccc1N2`, for which the inhibition in test [1] amounted to 32.3%.
For `O=C(Nc1ccc(C(O)(C(F)(F)F)C(F)(F)F)cc1)c1ccc(C(F)(F)F)cc1`, the inhibition in test [1] stood at 0.41%.
Turning to `O=C(O)C(O)Cc1ccc(O)c(O)c1` (stereo not drawn), the inhibition in test [1] was found to be 6.01%.
Same read-out and setting: for `NS(=O)(=O)c1ccc(NC(=O)Nc2ccc(F)cc2)cc1` the value was 0.46%; for `Cn1cc(/C=C2/C(=O)Nc3cccnc32)c2ccccc21`, 66.2%.
Still for that read-out and setting: the value for `CCN(CC)Cc1ccc(Nc2ccnc3cc(Cl)ccc23)cc1O` was 0.37%; that for `O=C1NC(=O)/C(=C/c2ccc(-c3ccc(F)cc3O)o2)S1` was 87%; that for `C[C@@]1(F)[C@H](O)[C@@H](CO)O[C@H]1n1ccc(N)nc1=O` was -2.29%.
Consider `O=C(O)c1cc([N+](=O)[O-])ccc1NCCCc1ccccc1`, for which, in test [1], the inhibition turned out to be 52.3%.
The same measure, in the same setting: for `O=C1c2c(O)ccc(O)c2C(=O)c2c(NCCNCCO)ccc(NCCNCCO)c21` the value was 16%.
Still for that read-out and setting: for `CN[C@H](CNC(=O)N1CCC[C@@H]([C@@H](OCCNC(=O)OC)c2cccc(Cl)c2)C1)C[C@H]1CCCOC1` the value was 8.55%.
Still for that read-out and setting: for `O=C1S/C(=C\c2ccc(OCc3cccc(B(O)O)c3)cc2)C(=O)N1Cc1ccc(F)cc1` the value was 8.15%; for `Clc1cccc(C(c2ccc3[nH]cnc3c2)n2ccnc2)c1` (stereo not drawn), 0.23%; for `CCCCOc1ccc(CC(=O)NO)cc1`, 75.5%.
As to `O=C(O)c1cc2ccccc2s1`, in test [1], the inhibition was -8.12%.
Regarding `COc1ccc(Cl)c(Nc2nc3ccccc3nc2NS(=O)(=O)c2cccc(NC(=O)C(C)(C)N)c2)c1`, in test [1], the inhibition is -9.43%.
As for `C/C(=N\NC(=O)C(NC(=O)c1ccccc1)c1n[nH]c(=O)c2ccccc12)c1cccc(Br)c1` (stereo not drawn), in test [1], the inhibition was found to be 0.86%.
The same measure, in the same setting: for `c1ccc2c(c1)-c1nc-2nc2[nH]c(nc3nc(nc4[nH]c(n1)c1ccccc41)-c1ccccc1-3)c1ccccc21` the value was -0.22%.
For the molecule `Cc1sc(C)c(C(=O)NC2(c3ccc(C(=O)O)cc3)CC2)c1Cc1ccc(C(F)(F)F)cc1`, in test [1], the inhibition was 3.37%.
On to `O=C(NC1CCN(CCc2c[nH]c3ccccc23)CC1)c1ccccc1`, for which, in test [1], the inhibition worked out at 22.6%.
Same read-out and setting: for `N[C@H](Cc1c[nH]cn1)C(=O)O` the value was 5.27%; for `N=C1NC(=O)/C(=C/c2ccc(O)cc2)S1`, 14%.
Same read-out and setting: for `CC[C@@H]1C[C@H](N(Cc2cc(C(F)(F)F)cc(C(F)(F)F)c2)C(C)=O)c2cc(C(F)(F)F)ccc2N1C(=O)OC(C)C` the value was 88.1%; for `O=C(O)Cc1cc2ccccc2nc1C(=O)O`, 6.45%; for `CSC1SC[C@H]2C(=O)N(C)[C@@H](C(C)C)C(=O)OC[C@@H](NC(=O)c3cnc4ccccc4n3)C(=O)N[C@@H](C)C(=O)N(C)[C@@H]1C(=O)N(C)[C@@H](C(C)C)C(=O)OC[C@@H](NC(=O)c1cnc3ccccc3n1)C(=O)N[C@@H](C)C(=O)N2C` (stereo partly drawn), -2.22%.
For `CC(C(=O)O)c1cccc(C(=O)c2ccccc2)c1` (stereo not drawn), in test [1], the inhibition was 4.07%.
The same measure, in the same setting: the value for `COc1ccc(COc2ccc(Cc3cnc(N)nc3N)cc2OC)cc1` was 58.8%; that for `O=C(O)CCc1c(C(=O)O)[nH]c2cc(Cl)cc(Cl)c12` was 4%; that for `COc1cccc(NC(=O)/C=C/c2ccc(Cl)cc2)c1` was 91.8%.
For `CCCCOC(=O)c1cc2c(cn1)[nH]c1ccccc12`, the inhibition in test [1] is 36%.
Still for that read-out and setting: for `O=C(Nc1ccc([N+](=O)[O-])cc1O)Nc1ccccc1Br` the value was 61.6%.
In the case of `O=c1c2ccccc2oc2ccccc12`, the inhibition in test [1] was 37.9%.
Still for that read-out and setting: the value for `CCCC[C@@H](NC(=O)[C@@H](Cc1cn(C(=O)OC)c2ccccc12)NC(=O)[C@H](CC(C)(C)C)NC(=O)N1[C@H](C)CCC[C@@H]1C)C(=O)O` was -9.33%; that for `O=C(/C=C/c1ccc2c(c1)OCO2)N1CCCCC1` was 67.8%; that for `Cc1ccc(S(=O)(=O)NCc2ccccc2)cc1` was -1.3%.
On to `COc1cc2c(NC3CCN(C4CCCCC4)CC3)nc(N3CCCN(C(C)C)CC3)nc2cc1OCCCN1CCCCC1`, for which the inhibition in test [1] came to -8.06%.
Same read-out and setting: for `FC(F)(F)c1cccc(-c2noc(-c3cc(-c4ccccc4)c(C(F)(F)F)s3)n2)c1` the value was -4.64%; for `Nc1ncccc1-c1nc2ccc(-c3ccccc3)nc2n1-c1ccc(C2(N)CCC2)cc1`, 0.11%; for `Cc1cc(Cl)ccc1OCCCC(=O)NO`, 87.1%.
